# From PubChem BioAssay (NCI)
# Compounds without any hit were thinned out: in the full panel of roughly 83,000, 20% have a hit.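 Compound tested at a single concentration for 48 hours in 96-well plates; a percent growth value below 10 was scored as active.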 A number with no mark means an inactive call. Active and inactive are the calls of the source.
# Tested on: MDA-MB-468 breast
# Test: NCI-60 one-dose screen, 48 h (100 = growth as untreated, 0 = no growth, -100 = all killed)
# Conditions: 10 µM unless noted
row,SMILES,growth
1,O=S(=O)(NCCCNc1nccc(-c2c(-c3ccc(F)c(O)c3)nc3occn23)n1)c1ccc(Cl)cc1,62.2%
2,COc1cc(-c2nc3ccccc3o2)cc(CN2CCN(c3ccccc3)CC2)c1O,76.3%
3,COc1ccc2[nH]cc(-c3csc4nc(-c5ccccc5)cn34)c2c1,21.2%
4,C#C[C@]1(O)CC[C@H]2[C@@H]3CC=C4c5sc(Nc6ccc(OC)nc6)nc5CC[C@]4(C)[C@H]3CC[C@@]21C,17.4%
5,O=C1Nc2ccccc2/C1=C\c1nc(C2CCN(S(=O)(=O)c3ccc(F)cc3)CC2)n2ccccc12,70.6%
6,COc1ccc2nc(-c3ccccc3)cc(C(C)=O)c2c1,68%
7,CCn1cc(C(=O)O)c(=O)c2cc(F)c(N3CCN(CC(=O)Nc4ccccc4)C(C)C3)c(F)c21 (configuration not stated),92.6%
8,Cc1cnc([C@]23CC[C@@H](C)[C@H](C)[C@H]2C2=CC[C@@H]4[C@@]5(C)Cc6c([nH]c7ccccc67)C(C)(C)[C@@H]5CC[C@@]4(C)[C@]2(C)CC3)o1,90.6% [100 µM]
9,C[C@@H]1OCC2(CCN(c3cnc(C(=O)Nc4cc(F)cc5cccnc45)cn3)CC2)[C@@H]1N,1.07% (active)
10,NC(=O)c1c(NC(=O)c2ccc(C3CCCCC3)cc2)sc2c1CCC(=O)C2,-10.3% (active)
11,COc1cccc(-c2cc(C(=O)Nc3ccc(/C=C/c4ccc(OC5CCN(C)CC5)cc4)cc3)ccc2OC)c1,-36.4% (active)
12,O=C(Cn1cc(CN2C(=O)c3ccccc3S2(=O)=O)nn1)Nc1cccc(Cl)c1,101%
